Source: PubChem BioAssay
A selection: hits, their analogues and other compounds. The true share with any hit is near 3.1%.
HIF act: HIF pathway transcriptional activators, primary screen, cell-based, U2OS HRE-luciferase, luminescence | U2OS HRE-luciferase reporter; normalized: DMSO 0%, desferrioxamine 100% | activation, % at 7.5 µM (by protocol) | 0.32% of 300,000 active;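 active means mean activation of at least 10% of the iron chelator positive control signal, with at least half of replicates also reaching 10%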
HSP90 inh: HSP90 inhibitors, primary screen, cell lysate, luminescence; Rabbit reticulocyte lysate, luciferase refolding luminescence, 3 h; inhibition, % at 5.6 µM; 0.91% of 290,000 active;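 active means inhibition above the screen-wide mean plus 3 SD, computed separately per campaign, cut at about 16% in these data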;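 further: 0% = DMSO wells and 100% = 60 µM geldanamycin wells; inhibitors lower the luminescence because luciferase stays unfolded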
HSF1 inh: HSF1 inhibitors in luciferase reporter cells, primary screen, cell-based, NIH3T3, luminescence | activity change, negative = inhibition, % at 7.5 µM (by protocol) | NIH3T3-HGL HSE-luciferase, MG132-induced, luminescence 8 h; stronger effect = lower value | 0.77% of 300,000 active;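 active means more than half of replicate wells show activity change below -50%, luminescence cut by over half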;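 further: luciferase reports HSF-1 transcriptional activity via heat shock element; 0% = median of DMSO wells and -100% = zero luminescence signal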
ARNT-TACC3 inh: disruptors of ARNT/TACC3 protein interaction, primary screen, biochemical, AlphaScreen, single concentration; AlphaScreen His-ARNT PAS-B/GST-TACC3 binding, luminescence; TACC3 fragment carries E629A point mutation; AID 623870, 2012; 0.66% of 390,000 active; inhibition, % at 9.99 µM;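 active means mean inhibition of replicates at least 50% and at least half of replicates each reaching 50%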;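 further: 0% = complete ARNT plus TACC3 wells and 100% = ARNT alone without TACC3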
HSF1 activator: HSF-1 activators, primary screen, NIH3T3-HGL cells, MG132 stress, luminescence, single point. NIH3T3-HGL HSF-1 luciferase reporter, 8 h; 100% = twice DMSO control signal. activation, % at 9 µM. 1.7% of 300,000 active;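 active means mean replicate activation of at least 50% with a set share of replicates each reaching 50%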;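 further: 0% = median of the neutral control wells and 100% = twice that signal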
Active calls of the source: *; x = no result given.

SMILES	HIF act	HSP90 inh	HSF1 inh	ARNT-TACC3 inh	HSF1 activator
Cc1ccccc1OCC(=O)Nc1ccc2c(c1)C(=O)N(CCC(=O)O)C2=O	0	-1	-51*	-4	-64
CN(CC(=O)Nc1ccc(F)c(F)c1F)C(=O)/C=C/c1ccc(Cl)cc1	225*	0	1	-1	5
CC(C)CCN(C(=O)CNC(=O)c1cccs1)C(C(=O)NC1CCCC1)c1ccncc1 (stereo not given)	-1	0	-5	-1	-3
CCOC(=O)C1CCCN(Cc2nc(N)nc(Nc3ccc(OC)cc3)n2)C1 (stereo not given)	-1	1	-12	31*	-18
Cc1ccc(S(=O)(=O)N(C)C[C@@H]2Oc3ccc(NS(=O)(=O)c4ccc(F)cc4)cc3C(=O)N([C@@H](C)CO)C[C@H]2C)cc1	x	x	x	4	x
Cc1ccc(N/C=C/C(=O)c2ccc(C)cc2)cc1	3	4	3	-1	4
O=C(/C=C/c1cc([N+](=O)[O-])ccc1OC(F)F)Nc1cccc([N+](=O)[O-])c1	0	3	-73*	1	-79
CC(=O)Nc1ccc(S(=O)(=O)N(C)c2ccccc2)cc1	0	-2	6	-2	-11
CCCOC(=O)c1cc(-c2ccc(C=O)o2)ccc1Cl	1	-2	-8	-7	10
O=C(CN1C(=O)c2ccccc2C1=O)NCCc1c[nH]c2ccc(Cl)cc12	0	5	7	1	11
C=CCc1cccc(/C=N/NC(=O)C[n+]2ccccc2)c1O	7	-7	8	80*	-1
O=C(O)c1cccnc1SCc1ccccc1Cl	108*	6	2	-1	7
Oc1ccc(Br)cc1/C=N/NC(=S)NCCc1ccccc1	0	-1	-3	x	16
COc1ccc2c(c1)oc(=O)c1ccccc12	1	2	7	-26	2
CCC(C)[C@H](N)c1nnc(SCC(=O)Nc2cccc(Cl)c2)o1 (stereo not given in full)	0	2	72	1	108*
CCCCS/C(N)=N/N=C/c1ccccc1O	1	-7	26	5	87*
CSc1ccc(CCNC(=O)c2nn(C)c3c2CS(=O)(=O)c2ccccc2-3)cc1	-1	-4	11	-1	51*
O=C(COc1ccc(/C=N/NC(=O)c2ccccc2Br)cc1)Nc1ccccc1	-1	-3	-5	-1	-14
Cc1cc(Cl)ccc1OCCCC(=O)N1CCOCC1	4	0	-65*	-12	-74
CC1CC(C)CN(C(=O)c2ccc3c(=O)n(Cc4ccc5c(c4)OCO5)c(=S)[nH]c3c2)C1 (stereo not given)	-1	-3	23	-5	65*
Cc1cc([N+](=O)[O-])nn1CC(=O)N/N=C/c1ccccc1F	0	-6	-2	-8	3
CN1C(=O)C(C)(C)c2cc(S(=O)(=O)N3CCC(C(=O)NCc4ccc(Cl)cc4)CC3)ccc21	-1	9	37	-5	66*
CCc1nnc(SCC(=O)N2CCCc3ccccc32)nc1CC	1	2	-6	-9	0
CC(C)=CC(=O)Nc1nnc(-c2ccccc2C)s1	1	2	10	1	18
O=C(COC(=O)c1ccc([N+](=O)[O-])s1)Nc1ccccc1	0	-3	1	2	11
SMILES	HIF act	HSP90 inh	HSF1 inh	ARNT-TACC3 inh	HSF1 activator
Cn1cc([N+](=O)[O-])c(C(=O)Nc2ccc(C3CCCCC3)cc2)n1	-1	0	94	-4	75*
COc1cccc(/C=C/C(=O)c2ccc[nH]2)c1	0	-4	50	19	86*
O=C(N/N=C/c1ccc(O)cc1)c1cccc(C(F)(F)F)c1	0	-3	-2	4	2
CCC(=O)N1CCCCN2[C@H](CO)[C@@H](c3ccc(C#Cc4ccccc4F)cc3)[C@@H]2C1	x	x	x	1	x
CN(C)C(=O)C[C@H]1CC[C@H]2[C@H](COc3ccc(NC(=O)NCc4ccccc4)cc3C(=O)N2C)O1	x	x	x	-6	x
CCSC1(SCC)N=C(N)C2(C#N)C(c3ccc(F)cc3)C12C#N (stereo not given)	3	1	74	x	82*
Nn1c(SC/C=C/c2ccccc2)nnc1-c1cccnc1	1	1	9	x	11
COC(=O)c1ccc(CSc2nc3c(c(=O)n2-c2ccc(F)cc2)SCC3)o1	11*	-3	10	5	11
CC1CCc2c(nc3nc[nH]n3c2=O)C1 (stereo not given)	0	-2	-6	2	-11
O=C(NCCSc1c[nH]c2ccccc12)c1ccc(Br)o1	16*	0	9	6	9
COc1cc(C2NC(=O)NC(C)=C2C(=O)OCC2CCCCC2)cc(Cl)c1O (stereo not given)	2	1	8	33	35
Nc1nnc(Sc2ccc(Cl)cc2[N+](=O)[O-])s1	0	2	8	x	14
COCCNC(=O)CSc1c2c(nc3ccc(Cl)cc13)CCCC2	1	0	51	x	107*
C[C@@H]1CN([C@H](C)CO)C(=O)c2cc(C3=CCCC3)cnc2O[C@H]1CN(C)C(=O)Cc1ccncc1	x	x	x	7	x
Cc1ccc(C(NC(=O)C(C)C)c2cc([N+](=O)[O-])c3cccnc3c2O)cc1 (stereo not given)	1	5	15	50*	27
Cc1ccc(N=C2SC(C(=O)NCCc3ccccc3)CC(=O)N2C)cc1C (stereo not given)	-1	-1	18	-6	70*
COc1ccc(NC(=S)N/N=C/c2ccc(F)cc2)cc1OC	0	3	48	9	55*
COc1ccccc1-c1cnc2c(c1)C(=O)N([C@@H](C)CO)C[C@@H](C)[C@@H](CN(C)Cc1ccncc1)O2	x	x	x	-5	x
S=C(Nc1ccc2nccnc2c1)N1CCOCC1	1	1	5	46*	20
N#Cc1nc(COc2ccccc2)oc1NCCCn1ccnc1	x	8	x	8	x
